# Measured values from PubChem BioAssay (EPA / NIEHS).
# Records with an inconclusive call do not appear. Calls of active or inactive are those of the source. Rule for the calls, unless noted: active = hit-call score of the fitted dose curve at least 0.9, where 1 is the maximum; inconclusive = response in the unintended direction; inactive = score below 0.9.
# Experiments:
# [1] = TOX21_p53_BLA_p2_viability: Viability Assessment in the Tox21 HCT-116 p53 Agonism Beta-lactamase Assay, Phase 2 (AID 2283591);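 note: compound exposure lasted 16 h at 37 °C; actives lower the ATP signal meaning cytotoxicity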
# Outline: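 Cytotoxicity readout: CellTiter-Glo ATP luminescence, 30 min at room temperature, after the beta-lactamase read. Cells were HCT116 exposed 16 h at 37C to compounds pin-transferred at 217-fold dilution from DMSO stocks.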
# [2] = target: Cellular tumor antigen p53 (Homo sapiens) (UniProt P04637); experiment: TOX21_p53_BLA_p2_ratio: Tox21 HCT-116 p53 Agonism Beta-lactamase Assay, Ratio, Phase 2 (AID 2283592)
# Cellular tumor antigen p53 (Homo sapiens), sequence (P04637 whole entry, looked up): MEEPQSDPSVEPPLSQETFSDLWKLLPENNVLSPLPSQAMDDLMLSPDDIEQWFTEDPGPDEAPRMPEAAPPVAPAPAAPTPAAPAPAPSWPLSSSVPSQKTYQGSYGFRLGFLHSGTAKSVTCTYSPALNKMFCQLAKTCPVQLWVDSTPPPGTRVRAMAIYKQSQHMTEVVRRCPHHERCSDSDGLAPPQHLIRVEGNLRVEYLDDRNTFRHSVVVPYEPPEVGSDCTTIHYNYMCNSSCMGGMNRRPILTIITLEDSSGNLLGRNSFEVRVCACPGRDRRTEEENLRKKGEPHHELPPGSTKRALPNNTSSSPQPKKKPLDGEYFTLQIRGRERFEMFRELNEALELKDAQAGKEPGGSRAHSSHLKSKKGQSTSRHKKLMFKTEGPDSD
# Outline: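 Ratio endpoint: beta-lactamase cleavage of CCF4-AM, blue (460 nm) over green (530 nm). HCT116 reporter line; 16 h treatment, 37C; substrate 2 h RT.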
# [3] = TOX21_p53_BLA_p3_viability: Viability Assessment in the Tox21 HCT-116 p53 Agonism Beta-lactamase Assay, Phase 3 (AID 2283593);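 note: cells exposed to compound for 16 h before reading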
# Outline: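 Cellular ATP was quantified by CellTiter-Glo luminescence, read after 30 min at room temperature. Beforehand, HCT116 cells (4000/well) received compound 5 h post-seeding, 217-fold diluted from DMSO, then incubated 16 h at 37C.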
# [4] = target: Cellular tumor antigen p53 (Homo sapiens) (UniProt P04637); experiment: TOX21_p53_BLA_p3_ratio: Tox21 HCT-116 p53 Agonism Beta-lactamase Assay, Ratio, Phase 3 (AID 2283596)
# Outline: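 Cells were seeded at 4000/well, rested 5 h at 37C, then dosed with DMSO compound solutions (217-fold dilution) for 16 h. CCF4-AM substrate was loaded for 2 h at room temperature, and the 460/530 nm emission ratio was fitted for gain of signal versus DMSO.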
# [5] = TOX21_p53_BLA_p4_viability: Viability Assessment in the Tox21 HCT-116 p53 Agonism Beta-lactamase Assay, Phase 4 (AID 2283597);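 note: hits lower the luminescence signal meaning cytotoxicity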
# Outline: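 Cytotoxicity was inferred from loss of CellTiter-Glo luminescence. HCT116 cells had been dosed with compounds after 5 h plating, incubated 16 h at 37C and 5% CO2, and exposed to the CCF4-AM substrate for 2 h.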
# [6] = target: Cellular tumor antigen p53 (Homo sapiens) (UniProt P04637); experiment: TOX21_p53_BLA_p5_ratio: Tox21 HCT-116 p53 Agonism Beta-lactamase Assay, Ratio, Phase 5 (AID 2283599)
# Outline: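 Beta-lactamase reporter ratio (blue 460 nm over green 530 nm, 405 nm excitation) after 2 h CCF4-AM loading, in HCT-116 cells exposed 16 h at 37 C to compounds pinned at 217-fold dilution. Increases relative to DMSO baseline scored.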
# [7] = target: Cellular tumor antigen p53 (Homo sapiens) (UniProt P04637); experiment: TOX21_p53_BLA_p4_ratio: Tox21 HCT-116 p53 Agonism Beta-lactamase Assay, Ratio, Phase 4 (AID 2283601)
# Outline: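 Signal is the blue/green (460nm/530nm) ratio of cleaved versus uncleaved CCF4-AM substrate, read after 2 h substrate loading. Cells were HCT116 carrying the p53-responsive beta-lactamase reporter, dosed 16 h at 37C, 5% CO2; CellTiter-Glo measured in parallel.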
# PGR (gene 5241) [8] = target: PGR (gene 5241) (UniProt P06401); experiment: TOX21_PR_BLA_Followup_Antagonist_ratio: Tox21 HEK293 Progesterone Receptor (PR) Antagonism Beta-lactamase Follow-Up Assay, Ratio (AID 2283934);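 note: PR-UAS-bla HEK293T cells stimulated with 1 nM R5020 agonist for 16 hr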
# PGR (gene 5241), sequence (P06401 whole entry, looked up): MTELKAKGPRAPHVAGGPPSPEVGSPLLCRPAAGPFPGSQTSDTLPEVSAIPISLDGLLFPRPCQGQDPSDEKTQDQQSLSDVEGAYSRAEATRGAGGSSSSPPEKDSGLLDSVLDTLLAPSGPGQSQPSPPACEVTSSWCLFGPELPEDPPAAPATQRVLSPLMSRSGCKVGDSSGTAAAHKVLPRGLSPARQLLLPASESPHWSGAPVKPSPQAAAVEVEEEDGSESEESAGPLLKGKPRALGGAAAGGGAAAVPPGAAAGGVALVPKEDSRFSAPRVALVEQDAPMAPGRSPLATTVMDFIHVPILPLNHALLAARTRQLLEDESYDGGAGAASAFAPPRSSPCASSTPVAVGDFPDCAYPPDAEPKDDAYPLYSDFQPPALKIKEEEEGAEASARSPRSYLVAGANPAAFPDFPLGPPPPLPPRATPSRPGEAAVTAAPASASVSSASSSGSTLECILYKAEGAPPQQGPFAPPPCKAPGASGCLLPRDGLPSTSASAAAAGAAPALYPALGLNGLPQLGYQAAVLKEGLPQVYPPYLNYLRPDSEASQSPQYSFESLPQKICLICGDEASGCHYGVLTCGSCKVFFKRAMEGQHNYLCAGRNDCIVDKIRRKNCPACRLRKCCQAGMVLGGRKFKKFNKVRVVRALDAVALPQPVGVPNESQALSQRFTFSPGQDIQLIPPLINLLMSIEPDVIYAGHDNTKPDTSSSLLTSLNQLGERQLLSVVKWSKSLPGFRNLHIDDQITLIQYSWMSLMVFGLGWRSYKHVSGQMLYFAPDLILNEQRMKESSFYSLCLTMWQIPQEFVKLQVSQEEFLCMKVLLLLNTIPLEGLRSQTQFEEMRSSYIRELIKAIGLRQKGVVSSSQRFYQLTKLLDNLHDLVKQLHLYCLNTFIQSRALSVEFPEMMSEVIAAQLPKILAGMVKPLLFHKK
# Outline: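 Measured in PR-UAS-bla HEK293T cells co-treated with compound and 1 nM promegestone for 16 hr; beta-lactamase ratio read after 2 h FRET substrate loading, with parallel CellTiter-Glo cytotoxicity.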
# [9] = TOX21_PR_BLA_Followup_Agonist_viability: Viability Assessment in the Tox21 HEK293 Progesterone Receptor (PR) Agonism Beta-lactamase Follow-Up Assay (AID 2283935);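 note: signal loss means lower viability so actives are cytotoxic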
# Outline: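 Viability is read as CellTiter-Glo luminescence, where loss of signal indicates cytotoxicity. The cells are PR-UAS-bla HEK293T given compounds for 16 hr at 37C and 5% CO2, in the same wells used for the bla readout.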
# [10] = TOX21_PR_BLA_Followup_Antagonist_viability: Viability Assessment in the Tox21 HEK293 Progesterone Receptor (PR) Antagonism Beta-lactamase Follow-Up Assay (AID 2283936);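 note: cells exposed to compound with R5020 agonist for 16 h; hits lower the luminescence signal meaning cytotoxicity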
# Outline: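 PR-UAS-bla HEK293T cells in medium with 2% charcoal-stripped FBS were treated with compounds plus R5020 for 16 hr at 37C. After the beta-lactamase read, CellTiter-Glo was added to the same wells and luminescence read after 30 min at room temperature.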
# PGR (gene 5241) [11] = target: PGR (gene 5241) (UniProt P06401); experiment: TOX21_PR_LUC_Followup_Antagonist: Tox21 HEK293 Progesterone Receptor (PR) Antagonism Luciferase Follow-Up Assay (AID 2283938);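 note: curve fitted upward as signal gain over DMSO baseline despite antagonist label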
# Outline: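 HEK293-PR-A-luc cells were precultured 5 days in medium with 10% charcoal-stripped FBS, seeded 3,000/well, then exposed to compounds in DMSO for 16 h at 37C. Luciferase was read by ONE-Glo luminescence after 30 min at room temperature.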
# [12] = TOX21_PR_LUC_Followup_Agonist_viability: Viability Assessment in the Tox21 HEK293 Progesterone Receptor (PR) Agonism Luciferase Follow-Up Assay (AID 2283941);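 note: loss of signal means cytotoxicity so actives lower viability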
# Outline: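 Seeding: HEK293-PR-A-luc, 3,000 cells/well, 5 h at 37C. Treatment: compound in DMSO, 16 h, 37C. Read: CellTiter-Glo ATP luminescence, signal loss taken as lower viability.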
# [13] = target: Thyroid hormone receptor alpha (Rattus norvegicus) + Thyroid hormone receptor beta (Rattus norvegicus) (UniProt P18113+P63059); experiment: TOX21_TR_LUC_GH3_Antagonist_Followup: Tox21 GH3 Thyroid Hormone Receptor Antagonism Luciferase Follow-Up Assay (AID 2283942)
# Outline: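 Loss of T3-driven (1.0 nM final) reporter activity in GH3 cells was read by ONE-Glo luminescence after 24 h incubation at 37C; 15-point compound series spanned 92 uM to 5nM final, 1,500 cells/well.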
# [14] = TOX21_TRB_BLA_Antagonist_Followup_viability: Viability Assessment in the Tox21 Thyroid Hormone Receptor beta Antagonism Beta-lactamase (BLA) Follow-Up Assay (AID 2283961)
# Outline: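 HEK293T cells stably expressing GAL4-DBD/human TRβ-LBD with UAS-bla reporter, 3,000 cells/well in phenol red-free DMEM, 2% charcoal-stripped FBS. Compounds at 11 concentrations in triplicate, 18 h at 37C/5% CO2; viability by CellTiter-Glo luminescence after 30 min at room temperature.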
# [15] = target: Retinoic acid receptor RXR-alpha (Homo sapiens) (UniProt P19793); experiment: TOX21_TR_RXR_BLA_Antagonist_Followup_ratio: Tox21 Thyroid Hormone Receptor beta Retinoid X Receptor alpha (RXRa) Antagonism Beta-lactamase (BLA) Follow-Up Assay, Ratio (AID 2283972)
# Retinoic acid receptor RXR-alpha (Homo sapiens), sequence (P19793 whole entry, looked up): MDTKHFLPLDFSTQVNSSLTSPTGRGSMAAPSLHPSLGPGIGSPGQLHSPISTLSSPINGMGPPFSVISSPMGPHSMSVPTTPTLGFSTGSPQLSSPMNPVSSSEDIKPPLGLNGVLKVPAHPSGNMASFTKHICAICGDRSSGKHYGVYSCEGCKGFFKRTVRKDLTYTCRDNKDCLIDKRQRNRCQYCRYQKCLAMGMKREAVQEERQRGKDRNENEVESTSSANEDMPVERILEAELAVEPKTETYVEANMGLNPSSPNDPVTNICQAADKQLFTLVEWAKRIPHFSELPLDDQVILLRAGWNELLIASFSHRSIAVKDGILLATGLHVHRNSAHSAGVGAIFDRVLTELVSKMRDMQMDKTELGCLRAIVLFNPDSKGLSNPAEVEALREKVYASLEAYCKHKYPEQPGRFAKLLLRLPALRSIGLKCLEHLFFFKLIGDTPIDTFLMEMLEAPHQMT
# Outline: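 RXRa-UAS-bla HEK293T cells in phenol red-free DMEM with 2% charcoal-stripped FBS; compounds at 11 concentrations in triplicate, 16 h at 37C. LiveBLAzer FRET-B/CCF4-AM substrate 2 h at room temperature; read as 460:530 nm ratio versus DMSO.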
# [16] = TOX21_TR_RXR_BLA_Antagonist_Followup_viability: Viability Assessment in the Tox21 Thyroid Hormone Receptor beta Retinoid X Receptor alpha (RXRa) Antagonism Beta-lactamase (BLA) Follow-Up Assay (AID 2283979)
# Outline: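 Follow-up compounds (11 concentrations, triplicate) were incubated 16 h at 37C/5% CO2 with HEK293T RXRa-bla cells seeded at 2,500/well in charcoal-stripped-serum medium. ATP content by CellTiter-Glo luminescence gave viability; curves fitted in both directions against DMSO.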
# [17] = TOX21_p53_BLA_p5_viability: Viability Assessment in the Tox21 HCT-116 p53 Agonism Beta-lactamase Assay, Phase 5 (AID 2283600)
# Outline: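 Luciferase-coupled ATP quantitation of cells treated for 16 h (37C, 5% CO2) with test chemicals delivered in DMSO via a 217-fold dilution; 4000 cells/well; reagent incubated 30 min at room temperature before luminescence reading.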
# [18] = CCTE_Harrill_HTTr_Viability_MCF7: CCTE's 6-hour Cell Viability Assessment for the High-Throughput Transcriptomics (HTTr) Platform, in MCF-7 cells cultured in DMEM + 10% fetal bovine serum, Harrill Lab (AID 2284010; active = hit-call score of the fitted dose curve at least 0.9, where 1 is the maximum; inactive = score below 0.9)
# Outline: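 Eight-point concentration series, six-hour exposure. Propidium iodide exclusion imaged to assess membrane integrity as a cytotoxicity readout; bidirectional fitting was done with DMSO as negative control and activity baseline.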
# [19] = CCTE_Harrill_HTTr_CellCount_MCF7: CCTE's Cell Proliferation Assessment for the High-Throughput Transcriptomics (HTTr) Platform, Harrill Lab (AID 2284012);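 note: count of Hoechst-stained nuclei per well by high-content imaging in MCF-7 cells; cells exposed to compound for six hours; intended direction is loss of nuclei count meaning fewer cells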
# Outline: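 For this full-screen endpoint, MCF-7 cultures received eight compound dilutions for six hours. Well nuclei counts from Hoechst imaging were analyzed relative to DMSO.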
# THRA (gene 7067) = THRA (gene 7067) (UniProt P10827); experiment: TOX21_TRA_COA_Antagonist_Followup_ratio: Tox21 Thyroid Hormone Receptor alpha Antagonism through Coactivator Recruitment Follow-Up Assay, Ratio (AID 2283953)
# THRA (gene 7067), sequence (P10827 whole entry, looked up, the tested form may be a part): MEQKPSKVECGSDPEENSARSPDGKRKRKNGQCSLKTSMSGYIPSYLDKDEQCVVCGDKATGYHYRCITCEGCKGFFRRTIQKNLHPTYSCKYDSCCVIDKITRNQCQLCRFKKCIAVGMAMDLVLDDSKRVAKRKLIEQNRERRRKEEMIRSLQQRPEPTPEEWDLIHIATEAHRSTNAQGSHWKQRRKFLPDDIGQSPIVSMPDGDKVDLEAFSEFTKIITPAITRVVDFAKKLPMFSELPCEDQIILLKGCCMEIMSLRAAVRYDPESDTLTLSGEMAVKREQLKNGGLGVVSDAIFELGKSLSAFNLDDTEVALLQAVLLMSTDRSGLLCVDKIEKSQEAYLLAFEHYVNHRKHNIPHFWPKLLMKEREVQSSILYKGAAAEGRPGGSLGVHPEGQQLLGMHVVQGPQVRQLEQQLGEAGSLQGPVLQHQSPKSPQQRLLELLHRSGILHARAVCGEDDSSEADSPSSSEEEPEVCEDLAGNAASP
# Outline: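 We measured antagonism of T3-type coactivator recruitment using a TR-FRET ratio (emission 520 and 495 nm) between a Tb-labelled anti-GST antibody on TRα LBD (2.5 nM) and SRC-2 peptide (200 nM). Activity was scaled between DMSO and T3 wells.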
structure (smiles),measurement,setting,value
C=CC[C@]1(O)CC[C@H]2[C@@H]3CCC4=CC(=O)CCC4=C3C=C[C@@]21C,outcome,[1],inactive
same,outcome,[2],inactive
same,outcome,[3],inactive
same,outcome,[4],inactive
same,outcome,[5],inactive
same,outcome,[6],inactive
same,outcome,[7],inactive
same,outcome,PGR (gene 5241) [8],inactive
same,outcome,[9],inactive
same,outcome,[10],inactive
same,outcome,PGR (gene 5241) [11],inactive
same,outcome,[12],inactive
same,outcome,[13],inactive
same,outcome,[14],inactive
same,outcome,[15],inactive
same,outcome,[16],inactive
O=NN1CCN(N=O)CC1,outcome,[1],inactive
same,outcome,[2],inactive
same,outcome,[3],inactive
same,outcome,[4],inactive
same,outcome,[5],inactive
same,outcome,[17],inactive
same,outcome,[7],inactive
COc1cccc2c1cc([N+](=O)[O-])c1c(C(=O)O)cc3c(c12)OCO3,outcome,[1],inactive
same,AC50,[2],1.75 µM (active)
same,AC50,[3],79.8 µM (active)
same,AC50,[4],6.78 µM (active)
same,outcome,[5],inactive
same,AC50,[6],13.2 µM (active)
same,AC50,[7],3.74 µM (active)
same,outcome,[18],inactive
same,outcome,[19],inactive
CCN(CC)CCO[C@H]1CC[C@@]2(C)C(=CC[C@@H]3[C@@H]2CC[C@]2(C)C(=O)CC[C@@H]32)C1,outcome,[1],inactive
same,outcome,[2],inactive
same,outcome,[3],inactive
same,outcome,[4],inactive
same,outcome,[5],inactive
same,outcome,[6],inactive
same,outcome,[17],inactive
same,outcome,[7],inactive
same,outcome,[13],inactive
same,outcome,THRA (gene 7067),inactive
same,outcome,[14],inactive
same,outcome,[15],inactive
same,outcome,[16],inactive
